# Data from the supplement of paper PMC3334620.
# The full ranking holds about 33,000 sequences; the median of “E-score (-0.5 to 0.5)” is about -0.054, and the highest 2% start at about 0.39. The list comes from a sample in which the highest values are over-represented; it also holds similar and randomly drawn sequences.
# Target: Ylr278c (UniProt Q05854)
# Assay: PBM E-score (8-mer binding enrichment) (E-score (-0.5 to 0.5)); higher = stronger / more preferred TF binding
# Details: protein concentration: 200 nM; construct: GST-DNA-binding domain
# Summary of the method: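 The E-score, a modified Wilcoxon-Mann-Whitney statistic, was computed by the Universal PBM Analysis Suite for every ungapped eight-base word pooled with its reverse complement. Scans behind it were normalised with masliner after bound GST-tagged yeast transcription factors were detected with fluorescent anti-GST. The proteins, at about 100-200 nM, had been applied to universal all-10-mer Agilent arrays made double-stranded by primer extension.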
# Chain of UniProt Q05854 (Q05854 whole entry): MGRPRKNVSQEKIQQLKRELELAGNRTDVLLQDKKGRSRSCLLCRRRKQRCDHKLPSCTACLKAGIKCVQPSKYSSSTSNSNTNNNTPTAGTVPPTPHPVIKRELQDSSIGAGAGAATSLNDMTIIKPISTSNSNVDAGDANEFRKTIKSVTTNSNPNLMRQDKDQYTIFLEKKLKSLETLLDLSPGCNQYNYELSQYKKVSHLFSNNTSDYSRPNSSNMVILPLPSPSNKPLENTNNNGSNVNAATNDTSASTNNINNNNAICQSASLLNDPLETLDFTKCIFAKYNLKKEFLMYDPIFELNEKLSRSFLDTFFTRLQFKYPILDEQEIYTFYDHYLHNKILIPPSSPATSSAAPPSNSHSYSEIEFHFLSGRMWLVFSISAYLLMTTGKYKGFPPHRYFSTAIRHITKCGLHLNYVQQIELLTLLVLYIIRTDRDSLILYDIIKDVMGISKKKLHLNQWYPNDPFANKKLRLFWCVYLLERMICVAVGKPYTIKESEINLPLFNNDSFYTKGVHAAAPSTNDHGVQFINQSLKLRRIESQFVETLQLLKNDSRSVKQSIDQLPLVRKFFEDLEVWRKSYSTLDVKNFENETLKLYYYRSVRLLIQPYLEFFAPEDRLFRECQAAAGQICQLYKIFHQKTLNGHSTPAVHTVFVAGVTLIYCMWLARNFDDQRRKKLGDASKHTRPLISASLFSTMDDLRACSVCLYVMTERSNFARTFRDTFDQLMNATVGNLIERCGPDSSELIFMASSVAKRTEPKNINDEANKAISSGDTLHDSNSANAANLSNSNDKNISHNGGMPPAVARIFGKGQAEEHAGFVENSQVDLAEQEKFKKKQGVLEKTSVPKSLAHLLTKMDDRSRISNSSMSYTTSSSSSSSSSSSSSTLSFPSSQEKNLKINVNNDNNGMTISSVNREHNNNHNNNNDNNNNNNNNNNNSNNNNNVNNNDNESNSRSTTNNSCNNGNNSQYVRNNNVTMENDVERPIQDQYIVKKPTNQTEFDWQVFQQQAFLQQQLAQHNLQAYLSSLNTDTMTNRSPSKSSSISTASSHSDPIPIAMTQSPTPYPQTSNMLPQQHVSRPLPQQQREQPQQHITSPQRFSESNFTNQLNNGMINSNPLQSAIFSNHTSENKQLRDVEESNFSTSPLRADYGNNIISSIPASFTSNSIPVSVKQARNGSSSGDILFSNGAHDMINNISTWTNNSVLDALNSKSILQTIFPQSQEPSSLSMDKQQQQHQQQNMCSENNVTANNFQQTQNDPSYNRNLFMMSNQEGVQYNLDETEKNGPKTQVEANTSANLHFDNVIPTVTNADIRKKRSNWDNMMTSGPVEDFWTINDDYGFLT
row,Sequence,PBM E-score
1,CGCATAAC,-0.0515
2,CCTCGGCA,0.25
3,CGTCCGAA,0.352
4,AAATCCTA,0.0982
5,CCCGGGAC,0.394
6,TAAAGACA,-0.186
7,ATAAGTGA,-0.229
8,GGTCCGAC,0.39
9,ATTCTCCC,0.0768
10,CTTAGGTA,-0.0818
11,ACACCCCG,0.241
12,CAGGTTGG,-0.138
13,CGGAGCTA,0.42
14,CCTCCCTC,0.0572
15,GTCGGGAA,0.201
16,CCCGGCCG,0.354
17,ACTAGAAG,-0.121
18,ATTCCGCG,0.439
19,ACTCCGGG,0.481
20,GTACCGGA,0.415
21,AACGGAAA,0.374
22,CCCGGAGA,0.476
23,CAACACCG,0.212
24,AAGTCCTA,0.0365
25,GCTAAATA,-0.231
26,CTAGGCTA,-0.193

row,Sequence,PBM E-score
1,CTGAGGGC,-0.251
2,ATCCGATA,0.399
3,AGACGGAA,0.238
4,CCATTCAC,-0.042
5,AGCAAGAC,-0.0712
6,AGAGTCAC,-0.333
7,AGTCCGAC,0.431
8,CCACTATC,0.00626
9,CAACCCCC,-0.0384
10,CCGGAGCC,0.422
11,CGTATTTA,0.0653
12,AGGAGACC,-0.145
13,AATTCCAA,-0.00843
14,GCCGCGAA,0.233
15,CGGAGTGC,0.438
16,AGCATTGC,-0.106
17,CCGGGAGC,0.228
18,ACCTAGAG,-0.141
19,AACCGAAT,0.133
20,GCGATTCC,0.237
21,AACCCATC,-0.0461
22,CAGGCTGG,-0.0868
23,GAGCGCGC,0.182
24,ATTCATAC,0.0829
25,AGGCCTTC,-0.221
26,CTCGGAAA,0.374

row,Sequence,PBM E-score
1,TATCCACA,-0.144
2,TAACCGTA,-0.0936
3,AACAACAC,-0.0906
4,GTGCCTTA,-0.129
5,ACCCTAAG,-0.173
6,ACCGCGGC,0.305
7,ATTCTCCA,-0.052
8,CTATAAAG,0.0306
9,TCCGGCCA,0.409
10,CACCGGCG,0.383
11,TACCCGAA,0.0727
12,AGTCCGCC,0.424
13,CTGTCCGC,0.14
14,TCATCGCA,-0.0812
15,GCCCGGCC,0.32
16,AGCCCGAC,0.152
17,ACTCCGAT,0.484
18,ATTCCGAC,0.451
19,AGTTGCCG,0.171
20,CCTCGGCG,0.359
21,GGACACCA,0.0663
22,AGATCGGC,0.224
23,ACTCCGAC,0.481
24,AAAAGTCC,0.371
25,ATGTCGGA,0.397
26,TAATCGTA,-0.186

row,Sequence,PBM E-score
1,CAGAGGAG,-0.243
2,ACAAACTC,0.155
3,AGGCATTA,-0.134
4,ATTCCGAA,0.456
5,GAGTCGAC,0.00525
6,ATTGGACG,-0.00534
7,ACTTAAGG,-0.105
8,CTAGTTCC,0.0969
9,CCGATTAA,0.333
10,ATTTTGGA,0.168
11,CTCCGTGC,0.416
12,ATCGTGAA,0.00733
13,ACCTCATA,-0.101
14,CGAGTACA,0.0348
15,GACCCGGA,0.391
16,TCCGGGAA,0.419
17,CGGACATC,0.421
18,ATATCCGC,0.38
19,CATCCCCC,-0.0212
20,AGCCTGGC,-0.226
21,GAGCATTA,-0.111
22,AATCCTAT,0.181
23,AGTCTCCC,0.102
24,CGACGCAA,0.114
25,CAACCGGG,0.215
26,GTCATGAC,0.0612

row,Sequence,PBM E-score
1,CCCCGTGC,0.295
2,CCGGACTC,0.43
3,AACCTAGT,-0.00542
4,CCCGAGAA,0.293
5,GGAGACTA,0.0463
6,CAATCGGC,0.129
7,AGGGATTC,-0.0988
8,GCATCGGA,0.437
9,CGACCTAG,0.02
10,ACTCCGAA,0.484
11,AACCACTG,-0.136
12,ACCCACAA,0.00936
13,TGTGTCAA,-0.227
14,ATCCGGAA,0.432
15,AATTGCAC,-0.054
16,ATGGGAGA,-0.309
17,ACCTAGCT,-0.1
18,ATCCCCCG,0.3
19,CTCTCGGC,0.181
20,AGGTAACG,-0.0647
21,ATTTCCGA,0.446
22,AAAAGATC,-0.0655
23,AATGAACA,-0.117
24,CATAGCCG,0.23
25,GACAGGGC,-0.0701
26,CCCGACAA,0.281

row,Sequence,PBM E-score
1,GGAAGTTA,0.204
2,AGGACAAC,-0.163
3,ATCCGTGA,0.244
4,GGTTCGCA,0.0401
5,CTATCGTA,-0.18
6,GTATCGGA,0.431
7,TATCGGGA,0.288
8,AAACCAGC,0.0107
9,CCGCGCGC,0.28
10,AGCTCCGA,0.47
11,CAGATCTA,-0.168
12,GACAATTA,0.0117
13,CCCCGGAA,0.406
14,AAGCCCGC,0.266
15,CATTTCCG,0.406
16,AGTCGGAC,0.366
17,AGCGCAGG,0.169
18,CAGATAAC,0.123
19,AATCTATG,-0.0536
20,GACCCGGC,0.184
21,CAATCCCG,0.368
22,ATCAGGAT,-0.018
23,ACCAGAGT,-0.219
24,GTGCTAGA,-0.277
25,CTCTCCCA,-0.148
26,GGATGGGA,0.0151

row,Sequence,PBM E-score
1,AGTCCGAG,0.43
2,TCCGGCGA,0.437
3,CGTGAATA,-0.00311
4,ACATCCGG,0.444
5,ATGCGATA,-0.0857
6,CCCTCCTA,-0.107
7,GCCTCGGA,0.352
8,CGACTCAA,0.0186
9,AGGAGTAC,-0.136
10,CTGAGTGC,-0.133
11,CCCCTCGC,-0.239
12,GAGTCCGA,0.392
13,TGGACTAA,-0.188
14,CGTCGGAA,0.43
15,GACTAAAC,-0.0103
16,CGGAGACA,0.39
17,GCAACCAC,0.00041
18,ACGGAAAC,0.278
19,CCGCCCCC,0.168
20,ACCTCAGA,-0.0802
21,AATATCCG,0.423
22,GTCTCCGA,0.417
23,CTTCGGAC,0.399
24,CTGAGTCC,0.00022
25,AGGCGGAT,0.237
26,ACTCAAAG,-0.129

row,Sequence,PBM E-score
1,ACCGGCGC,0.351
2,AAGTGGGG,0.0493
3,CAGGAGGA,-0.219
4,GTCACGAA,-0.0546
5,ATCGGGGC,0.296
6,CCAGCCTC,-0.302
7,ACTCCAAG,-0.198
8,AAACCGGA,0.438
9,AAGCCCGT,0.0339
10,AACACTTG,-0.16
11,GATTTCTA,0.238
12,GATCCTGC,-0.00417
13,CACCGAAG,0.167
14,ATCGGGGG,0.209
15,ACGGAGTA,0.452
16,AAGGAAGC,-0.162
17,CCGGCCGG,0.461
18,AGGCGGAG,0.39
19,ACGATTTA,0.0466
20,GACCGGTA,0.0914
21,ACTCCCCG,0.338
22,CGATTTTC,0.153
23,CCGGCCGC,0.327
24,CGTTCGGC,0.235
25,CAGTCCGG,0.367
26,AAATCAGT,0.0231

row,Sequence,PBM E-score
1,GTATCGAA,-0.103
2,AGTCGGAT,0.282
3,GGCTCCGA,0.393
4,GCGGAGTA,0.449
5,ATCGGAGA,0.455
6,TGCTCTAA,-0.211
7,CCCAGAGA,-0.233
8,GTGTCCGA,0.374
9,ACGGCGCC,0.184
10,CCAGGCAC,-0.0214
11,ACGCCGGA,0.432
12,GCAACTCC,0.327
13,GTGTCGTA,-0.209
14,ATTTCCAG,0.0814
15,CCGCGCGA,0.216
16,AATCCGTA,0.195
17,ACTAGCAA,-0.104
18,CGAAGCGC,0.197
